In PubChem BioAssay:
Where “and” joins values, the source holds several entries; their conditions need not be identical. Equal values may be shown once. Calls of active or inactive are those of the source.

Tests used:
[1] = anti-His antibody binders, primary screen, artefact control for SMM control protein annotation, biochemical, small-molecule microarray, 635 nm fluorescence (AID 1128); conditions: anti-His Alexa647 antibody binding, higher = more signal;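 note: score merges feature fluorescence with signal-to-noise for each printed compound spot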
[2] = system: Human papillomavirus type 1a E7 protein (residues 1-88); experiment: HPV1a E7 small-molecule binders, primary screen, biochemical, small-molecule microarray, residues 1-88, 635 nm (AID 1129); conditions: small-molecule microarray binding, fluorescence 635 nm; higher = more signal
[3] = biological target: Focal adhesion kinase 1 (Homo sapiens) (UniProt Q05397); experiment: small-molecule microarray binders of FAK, primary screen, biochemical, 635/667 nm fluorescence, BSA, DTT (AID 1130); conditions: PTK2 binding, 635 nm fluorescence, higher = more signal;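 note: composite of spot emission at 667 nm and signal to noise over triplicate slides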
[4] = system: Fibrinogen (Alexa647-labelled); experiment: fibrinogen binders on compound microarrays, profiling panel, artefact control for SMM control-protein annotation, biochemical, small-molecule microarray, 635/667 nm fluorescence (AID 1131); conditions: fibrinogen-A647 binding fluorescence, higher = more signal;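 note: z-score merges 667 nm fluorescence with per-spot signal-to-noise over triplicate slides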
[5] = biological target: Follistatin (Homo sapiens) (UniProt P19883); experiment: follistatin binders on small-molecule microarrays, primary screen, biochemical, small-molecule microarray, 635/667 nm fluorescence (AID 1132); conditions: FST binding, 635 nm fluorescence, higher = more signal
[6] = biological target: Fibroblast growth factor 2 (Homo sapiens) (UniProt P09038); experiment: FGF2 binders on small-molecule microarrays, primary screen, biochemical, small-molecule microarray, 635/667 nm fluorescence (AID 1133); conditions: small-molecule microarray binding, FGF2, fluorescence 635/667; higher = more signal
[7] = mitochondrial membrane potential change in A549 cells, profiling panel, cell-based, JC-1 fluorescence, basal, 24 h, 100 nL (AID 1138); conditions: higher = more signal;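 note: A549 lung adenocarcinoma cells under basal conditions with no added stimulus; test concentration not given here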
Lefty1 = Lefty1 binders on small-molecule microarrays, primary screen, biochemical, small-molecule microarray, 635/667 nm fluorescence (AID 1139); conditions: small-molecule microarray binding, fluorescence 635/667; higher = more signal
[8] = system: wheat germ agglutinin (Triticum aestivum), Alexa647-labelled; experiment: wheat germ agglutinin binders on compound microarrays, profiling panel, artefact control for SMM control-protein annotation, biochemical, small-molecule microarray, 635/667 nm fluorescence (AID 1140); conditions: WGA-A647 binding, 635 nm fluorescence, higher = more signal;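 note: score merges 667 nm feature emission with signal to noise over triplicate slides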
[9] = biological target: Luciferin 4-monooxygenase (Photinus pyralis) (UniProt P08659); experiment: firefly luciferase enzyme inhibitors, primary screen, biochemical, luminescence, purified enzyme, 2006 set (AID 1141); conditions: SteadyGlo luminescence, 30 min, higher = more signal, called active from +8 up or from −8 down;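 note: cell-free assay with purified firefly luciferase at 100 ng per well in PBS; test concentration not given here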
Chain of Luciferin 4-monooxygenase (Photinus pyralis) (P08659 whole entry, looked up): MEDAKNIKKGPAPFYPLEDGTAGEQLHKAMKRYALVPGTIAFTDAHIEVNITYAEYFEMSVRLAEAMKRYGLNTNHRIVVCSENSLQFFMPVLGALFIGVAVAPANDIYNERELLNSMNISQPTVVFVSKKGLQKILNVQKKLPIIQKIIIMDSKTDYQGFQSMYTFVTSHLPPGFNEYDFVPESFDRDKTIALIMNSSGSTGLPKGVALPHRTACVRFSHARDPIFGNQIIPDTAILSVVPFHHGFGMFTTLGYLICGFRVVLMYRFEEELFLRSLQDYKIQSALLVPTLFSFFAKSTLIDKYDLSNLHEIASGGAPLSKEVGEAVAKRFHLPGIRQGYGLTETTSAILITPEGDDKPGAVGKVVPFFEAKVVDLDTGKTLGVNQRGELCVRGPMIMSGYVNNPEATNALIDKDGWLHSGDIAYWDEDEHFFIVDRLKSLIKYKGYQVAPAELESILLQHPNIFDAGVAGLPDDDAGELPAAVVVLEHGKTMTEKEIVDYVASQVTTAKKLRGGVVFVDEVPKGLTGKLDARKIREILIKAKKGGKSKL

Chain of Follistatin (Homo sapiens) (P19883 whole entry, looked up): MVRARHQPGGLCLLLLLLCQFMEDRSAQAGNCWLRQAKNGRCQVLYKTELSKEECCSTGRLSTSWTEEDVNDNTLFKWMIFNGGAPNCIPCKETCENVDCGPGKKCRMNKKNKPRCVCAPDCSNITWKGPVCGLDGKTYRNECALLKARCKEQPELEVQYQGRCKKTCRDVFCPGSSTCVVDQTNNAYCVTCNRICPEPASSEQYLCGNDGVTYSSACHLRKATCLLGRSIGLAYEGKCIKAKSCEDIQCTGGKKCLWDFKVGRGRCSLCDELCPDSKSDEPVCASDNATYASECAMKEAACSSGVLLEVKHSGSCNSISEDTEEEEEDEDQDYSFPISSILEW
Chain of Fibroblast growth factor 2 (Homo sapiens) (P09038 whole entry, looked up): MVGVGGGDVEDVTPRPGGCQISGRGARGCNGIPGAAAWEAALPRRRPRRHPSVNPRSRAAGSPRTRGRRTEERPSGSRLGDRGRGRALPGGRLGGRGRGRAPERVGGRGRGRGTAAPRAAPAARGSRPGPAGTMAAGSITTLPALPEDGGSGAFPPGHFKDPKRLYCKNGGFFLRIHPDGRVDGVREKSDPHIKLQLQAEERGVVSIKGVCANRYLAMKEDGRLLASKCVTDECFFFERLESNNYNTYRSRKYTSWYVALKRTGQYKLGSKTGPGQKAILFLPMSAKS
Chain of Focal adhesion kinase 1 (Homo sapiens) (Q05397 whole entry, looked up): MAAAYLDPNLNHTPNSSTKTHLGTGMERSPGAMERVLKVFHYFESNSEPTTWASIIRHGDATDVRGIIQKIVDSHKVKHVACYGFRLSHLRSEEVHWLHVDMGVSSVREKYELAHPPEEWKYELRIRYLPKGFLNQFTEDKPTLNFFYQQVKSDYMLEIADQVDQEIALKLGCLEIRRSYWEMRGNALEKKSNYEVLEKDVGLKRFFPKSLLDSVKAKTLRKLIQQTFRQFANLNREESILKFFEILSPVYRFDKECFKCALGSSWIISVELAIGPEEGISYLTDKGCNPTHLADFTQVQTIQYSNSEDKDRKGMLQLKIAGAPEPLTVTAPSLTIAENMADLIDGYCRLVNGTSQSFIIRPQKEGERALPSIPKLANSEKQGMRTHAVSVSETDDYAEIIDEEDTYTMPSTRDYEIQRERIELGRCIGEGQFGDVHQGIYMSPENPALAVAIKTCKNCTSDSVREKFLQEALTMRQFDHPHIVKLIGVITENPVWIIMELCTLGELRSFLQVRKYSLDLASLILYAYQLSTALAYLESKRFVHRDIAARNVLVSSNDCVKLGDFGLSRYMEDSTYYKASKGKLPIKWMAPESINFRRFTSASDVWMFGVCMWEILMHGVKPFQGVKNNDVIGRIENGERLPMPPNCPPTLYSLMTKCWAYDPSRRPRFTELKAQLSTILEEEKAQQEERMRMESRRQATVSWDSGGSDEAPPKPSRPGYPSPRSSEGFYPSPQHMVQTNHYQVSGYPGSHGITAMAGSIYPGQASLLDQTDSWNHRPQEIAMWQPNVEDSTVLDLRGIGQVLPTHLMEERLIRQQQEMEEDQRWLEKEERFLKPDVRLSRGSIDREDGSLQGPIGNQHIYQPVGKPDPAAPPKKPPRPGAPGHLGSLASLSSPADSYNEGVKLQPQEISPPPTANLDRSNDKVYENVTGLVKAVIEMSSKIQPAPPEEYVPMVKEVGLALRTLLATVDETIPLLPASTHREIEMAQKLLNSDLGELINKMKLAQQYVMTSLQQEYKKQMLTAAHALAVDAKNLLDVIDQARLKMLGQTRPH

SMILES	composite z-score [1]	composite z-score [2]	composite z-score [3]	composite z-score [4]	composite z-score [5]	composite z-score [6]	z-score [7]	composite z-score (Lefty1)	composite z-score [8]	z-score [9]
COC(=O)[C@@]1(Cc2ccccc2)[C@H]2c3cc(C(=O)N(C)C)n(C[C@H](O)CO)c3C[C@H]2CN1C(=O)c1ccccc1	0.456 and 0.65	0.23 and 0.965	0.805 and 0.641	0.948 and 0.223	-0.342 and 0.453	-0.378 and -0.271	0.207 and 0.034	-0.6 and -0.308	0.877 and -0.0476	0.665 (inactive) and 1.66 (inactive)
Cc1ccc(S(=O)(=O)N[C@H]2COC(=O)[C@@H](C)COC(=O)[C@H](C)NC(=O)CC=C[C@H]2C)cc1	-0.293	-0.336	-0.295	-0.343	0.162	1.09	0.637	0.72	-0.634	-0.402 (inactive)
C=CCN(Cc1ccccc1)C(=O)C1N(CCCCCCO)C(=O)C2C(C(=O)O)C3C=CC21O3 (stereo not given)	0.193 and -0.664	-0.363 and -0.297	0.0147 and -0.339	-0.923 and -1.99	-1.42 and -1.07	-1.88 and -2.94	-0.38 and 0.344	-1.84 and -1.78	-0.834 and -0.785	1.01 (inactive) and 1.33 (inactive)
C[N+](C)(C)CCCCCCNC(=O)[C@@H]1C[C@@H]2C(=O)N[C@@H](CCCC[N+](C)(C)C)C(=O)N2[C@@H]1c1ccc(O)cc1	0.582 and 1.21	-0.694 and 0.212	-0.169 and -0.133	-1.44 and -0.95	1.39 and 1.34	1.47 and 1.44	-0.0687 and -0.662	0.914 and 1.04	-0.187 and -0.088	0.547 (inactive) and 0.58 (inactive)
CCOC(=O)[C@@H]1CC=C2CC1C(=O)N1CCC[C@@H]1[C@H]2O[Si](C)(C)C(C)(C)C (stereo not given in full)	-1.02 and -0.542	-0.419 and -0.434	-0.758 and -0.489	-0.454 and -1.61	-0.76 and -0.645	-0.424 and -0.469	-0.827 and -0.338	-0.224 and -0.132	-0.992 and -0.976	0.0411 (inactive) and 0.838 (inactive)
C[C@@H](ON=C1[C@H]2CCn3c(=O)n(-c4ccccc4)c(=O)n3[C@H]2[C@H](O)[C@@H]2O[C@H]12)c1cn([C@H](CO)Cc2ccccc2)nn1	2.66	0.23	-0.109	0.343	0.523	0.185	-0.546	0.467	-0.424	-0.116 (inactive)
CCCC[C@@H]1CN2[C@@H](CC[C@@H](C)[C@@H]2c2ccc(Br)cc2)C(=O)O1	2.07 and 0.917	1.16 and 0.572	0.367 and -0.0877	0.822 and 0.727	0.493 and 0.606	0.295 and 0.952	-0.555 and 1.63	0.647 and 0.882	0.303 and 0.182	0.355 (inactive) and -0.572 (inactive)
C=CC[C@H](O)c1ccc(OCCO)cc1	0.185 and 0.0367	-1.1 and -1.32	-1.14 and -0.38	-0.0902 and -3.21	0.519 and 0.726	-0.442 and 0.17	-0.441 and 0.564	-0.748 and -0.0547	0.542 and 0.645	-1.15 (inactive) and -1.17 (inactive)
C=CCN(C(=O)C(c1cccs1)N(C(=O)/C=C\C(=O)O)c1ccc(CCO)cc1)c1ccc(OC)cc1 (stereo not given)	0.502 and -2.51	-0.979 and -1.34	0.32 and -0.445	-1.36 and -2.21	-1.14 and -3.18	-2.42 and -2	0.413 and 1.3	-0.91 and -2.42	-0.4 and -0.894	-1.62 (inactive) and -1.01 (inactive)
CON(C)C(=O)c1nnc2c3ccccc3n(S(=O)(=O)c3ccc(C)cc3)c2n1	0.397 and 0.647	0.836 and 1.11	0.323 and 0.0633	0.88 and 0.578	0.229 and 0.552	0.43 and 1.31	0.551 and 0.105	0.273 and 0.757	0.184 and 0.328	-0.251 (inactive) and -0.0743 (inactive)
C=CCN(CCCC)C(=O)C(c1cccs1)N(C(=O)/C=C\C(=O)O)c1ccc(CCO)cc1 (stereo not given)	1.25 and -2.52	-0.505 and -1.38	-0.504 and -1.21	-1.08 and -1.59	-1.43 and -2.34	-1.47 and -2.18	0.65 and 0.624	-1.58 and -2.71	0.266 and -2.25	-2.48 (inactive) and -2.8 (inactive)
COC(=O)C1=C(C)N(Cc2ccccc2)[C@]23O[C@](C(=O)OC)(C(=O)N2[C@@H]1c1ccccc1)[C@@H](c1ccccc1)[C@@H]3C(=O)c1ccccc1	-0.148 and -0.112	0.771 and 0.0338	-0.0865 and -0.11	0.502 and -0.435	-0.0105 and 0.958	0.416 and 0.847	0.914 and 0.835	0.0005 and 0.36	0.516 and -0.17	-0.917 (inactive) and -0.717 (inactive)
CCN1C(=O)[C@H]2[C@H]3[C@H](O)[C@H](O)CC(=NOC[C@@H](O)COCc4ccco4)[C@@H]3CC[C@H]2C1=O	-0.48 and 2.77	-1.11 and -1.61	-0.406 and -0.591	-0.852 and -0.943	1.34 and -0.205	1.66 and -0.129	-0.254 and -1.57	1.44 and 0.31	-0.559 and -0.746	-0.0037 (inactive) and 0.33 (inactive)
C=CCN(C(=O)C(c1cccs1)N(CCOCCO)C(=O)/C=C\C(=O)O)C(C)(C)C (stereo not given)	-1.68 and -1.56	-1.4 and -0.488	-1.37 and -0.35	-0.7 and -1.15	-2.15 and -0.795	-1.7 and -1.19	1.01 and 1.41	-1.66 and -1.83	-1.04 and -0.022	-1.5 (inactive) and -1.32 (inactive)
C=CCN(C(=O)C(c1cccs1)N(CCOCCO)C(=O)/C=C\C(=O)O)c1ccc(OC)cc1 (stereo not given)	-0.542 and -1.89	-0.923 and -1.57	-0.303 and -0.67	-0.627 and -1.54	-0.745 and -1.07	-0.993 and -1.6	0.13 and 1	-0.208 and -1.45	-0.628 and -2.28	0.286 (inactive) and -2.02 (inactive)
CC(C)OC(=O)C=C1C[C@@H](c2ccccc2)O[C@@H](c2ccccc2)O1	0.871 and 1.47	1.23 and 1.25	0.255 and 0.796	0.977 and 0.962	1.26 and 1.31	1.42 and 1.02	1.55 and 0.229	1.11 and 1.31	0.824 and 1.3	0.992 (inactive) and -0.692 (inactive)
COC(=O)C1=C(C)N(Cc2ccccc2)C2=C(C(C)=O)[C@H](c3ccccc3)[C@@](O)(C(=O)OC)C(=O)N2[C@@H]1c1ccccc1	0.313 and -0.605	1.06 and -0.558	0.113 and -0.651	0.963 and 0.0691	0.764 and -0.238	0.745 and 0.282	3.76 and 1.44	0.638 and -0.0574	0.493 and -0.348	-1.12 (inactive) and -2.89 (inactive)
CCOC(=O)C[C@H]1[C@H](OC(=O)c2ccccc2-c2ccccc2)[C@@H](NC(=O)Cc2ccc(OC)cc2)c2cc(OCCCO)ccc2N1C(=O)c1ccc2ccccc2n1	0.206 and -0.185	0.24 and 0.622	-0.0875 and 0.194	0.524 and 0.464	0.392 and 0.546	0.714 and 0.119	3.49 and 0.601	0.0614 and 1.07	0.172 and 0.238	-0.391 (inactive) and -0.85 (inactive)
C=CCN(Cc1ccccc1)C(=O)C1N(CCOCCO)C(=O)C2C(C(=O)O)C3C=CC21O3 (stereo not given)	-1.85 and -0.223	-0.804 and -0.812	-1.29 and -0.708	-1.23 and -1.34	-3.29 and -1.2	-2.01 and -1.98	1.2 and -0.743	-2.56 and -2.05	-0.94 and -1.25	-0.582 (inactive) and 1.28 (inactive)
CC(CO)N1C(=O)[C@@H]2C3C(=O)OCCC=C[C@H]3OC23C=CCN(Cc2ccccc2)C(=O)[C@@H]13 (stereo not given in full)	-0.814 and -1.05	-0.716 and -0.415	0.275 and -0.855	-1.73 and -0.886	-0.972 and -1.08	-0.995 and -0.746	0.739 and 0.735	-1.17 and -0.88	-1.16 and -0.612	-0.965 (inactive) and -0.875 (inactive)
CCC[C@@H]1C[C@@]1(CCC)[C@@H](NC(=O)c1ccc(-c2ccccc2)cc1)c1cccc(Cl)c1	-0.844 and 1.8	-0.817 and 0.53	0.589 and 0.541	-0.427 and 0.367	-0.0957 and 0.115	-0.817 and -0.244	0.122 and 1.45	-0.16 and -0.268	-0.463 and 0.469	1.01 (inactive) and 1.76 (inactive)
C=CCN(CCCC)C(=O)C1N(c2c(Cl)cccc2CO)C(=O)C2C(C(=O)O)C3C=CC21O3 (stereo not given)	-1.86 and 1.18	-1.93 and -0.108	-0.983 and 0.896	-1.58 and -2.29	-1.71 and -0.64	-1.09 and -1.49	-1 and -0.998	-2.11 and -0.973	-1.16 and -0.0139	0.758 (inactive) and 1.51 (inactive)
COC(=O)C1=C(C)N(Cc2ccccc2)[C@]23O[C@](C(=O)OC)(C(=O)N2[C@@H]1c1ccccc1)[C@H]1C(=O)N(C)C(=O)[C@H]13	0.561 and 1.01	1.12 and 0.878	-0.178 and -0.0654	0.938 and 0.0407	0.368 and 0.409	0.219 and 0.4	-0.993 and 1.4	0.817 and 1.17	0.638 and 0.366	-0.576 (inactive) and -1.35 (inactive)
C[C@@H]1CC[C@H]2C(=O)N3[C@@H](CC[C@@H](C)[C@@H]3c3ccc(-c4ccco4)cc3)C(=O)N2[C@H]1c1ccc(-c2ccco2)cc1	2.61 and 1.86	1.22 and 0.674	1.68 and -0.333	1.01 and 0.912	1.35 and 1.45	0.882 and 1.36	-0.764 and -0.575	1.24 and 1.32	1.22 and 1.11	-2.93 (inactive) and -6.15 (inactive)
CCOC(=O)C[C@H]1[C@H](OC(=O)c2ccccc2-c2ccccc2)[C@@H](NC(=O)Cc2ccc(OC)cc2)c2cc(OCCCO)ccc2N1C(=O)Cc1ccc(OC)cc1	-0.109 and -0.161	0.8 and -0.925	0.14 and -0.217	0.325 and 0.237	0.214 and -0.173	-0.0463 and -0.423	1.91 and 0.598	0.517 and -0.0509	0.484 and -0.261	-1 (inactive) and 0.591 (inactive)
C[N+](C)(C)CCCCNC(=O)[C@H]1C[C@H]2C(=O)N[C@@H](CCCC[N+](C)(C)C)C(=O)N2[C@H]1c1cccc(OCCO)c1	1.98 and 1.03	-0.166 and 0.848	-0.389 and -0.117	-0.816 and -0.179	1.49 and 1.53	1.93 and 1.73	-0.59 and -0.114	1.75 and 1.59	-1.07 and 1.04	0.254 (inactive) and 0.0887 (inactive)
O=C(NN=C1C[C@@H](O)[C@@H](O)[C@@H]2[C@@H]3C(=O)N(Cc4ccc5c(c4)OCO5)C(=O)[C@@H]3CC[C@H]12)OCc1ccccc1	-0.668	-0.429	-0.0697	-0.507	-1.07	-0.274	-0.174	-0.418	-0.754	0.0421 (inactive)
